Bioassay records as filed in PubChem BioAssay.
Rows were chosen to be rich in hits. Some 4.9% of all compounds tested hit in one or more screens of this group.
dFosB act-1: activators of mouse delta FosB homodimer. purified delta FosB, TAMRA-CDK5 oligo fluorescence polarization; percent of positive-control signal above neutral wells. activation, % at 25 µM. actives 0.99% (n = 340,000). AID 493131;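 active means mean activation above about 17%, with every replicate also reaching it, limit read from the data, passing the limit was not always enough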
Target sequence (P13346 whole entry, looked up): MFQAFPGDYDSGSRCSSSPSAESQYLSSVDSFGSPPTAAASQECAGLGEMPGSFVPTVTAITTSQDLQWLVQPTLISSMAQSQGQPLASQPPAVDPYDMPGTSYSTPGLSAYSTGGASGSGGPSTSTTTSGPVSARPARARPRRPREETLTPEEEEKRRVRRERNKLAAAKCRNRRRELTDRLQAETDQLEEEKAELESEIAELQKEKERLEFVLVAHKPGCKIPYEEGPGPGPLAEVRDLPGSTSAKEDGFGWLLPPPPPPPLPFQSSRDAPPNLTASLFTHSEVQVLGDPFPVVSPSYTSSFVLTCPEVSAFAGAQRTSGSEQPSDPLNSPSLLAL
HSF-1 act: increases HSF-1 driven luciferase reporter signal | NIH3T3-HGL HSF-1 luciferase reporter, MG132, 8 h; 100% = twice DMSO control signal | activation, % at 9 µM | actives 1.7% (n = 300,000) | AID 504408;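 active means mean replicate activation of at least 50% with a set share of replicates each reaching 50%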;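 further: 0% = median of the neutral control wells and 100% = twice that signal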
HSP90 inh: inhibitors of HSP90 luciferase refolding in rabbit reticulocyte lysate. luciferase refolding luminescence, 3 h. inhibition, % at 5.6 µM. actives 0.91% (n = 290,000). AID 1789;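 active means inhibition above the screen-wide mean plus 3 SD, computed separately per campaign, cut at about 16% in these data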;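 further: 0% = DMSO wells and 100% = 60 µM geldanamycin wells; inhibitors lower the luminescence because luciferase stays unfolded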
HSF1 inhib: HSF1 inhibition | actives 0.77% (n = 300,000) | activity change, negative = inhibition, % at 7.5 µM (by protocol) | NIH3T3-HGL HSE-luciferase, MG132-induced, luminescence 8 h; hits give low values;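 active means more than half of replicate wells show activity change below -50%, luminescence cut by over half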;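 further: luciferase reports HSF-1 transcriptional activity via heat shock element; 0% = median of DMSO wells and -100% = zero luminescence signal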
MPTP inh: inhibitors of mitochondrial permeability transition pore | isolated mouse mitochondria, Ca2+ swelling absorbance, 30 min | inhibition, % at 10 µM | actives 1.4% (n = 360,000);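 active means inhibition of 50% or more, scaled per plate between neutral and stimulator controls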;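 further: 0% = DMSO wells given calcium and 100% = 1 mM EGTA wells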
Platelet DG rel: platelet dense granule release activity; human platelet-rich plasma, SFLLRN dense granule ATP release, luminescence; AID 1663; inhibition, %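 (compounds screened at 7.5 µM in platelet-rich plasma)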; actives 0.22% (n = 300,000);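 active means mean replicate score, as percent of positive control, at or above 50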
dFosB act-2: enhances mouse delta FosB homodimer binding to DNA; activation, % at 24.9 µM; shares compounds with dFosB act-1; 2,400 tested, under 10 active; purified delta FosB, TAMRA-CDK5 oligo fluorescence polarization; normalised: neutral wells 0, positive control 100; AID 588690;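 active means highest replicate activation at or above 34% and every replicate reaching that threshold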;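 further: higher polarization means more probe DNA bound by delta FosB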
Starred values were filed as active, the others as inactive.

How did O=C(CCn1c(=O)c2cccn2c2cccnc21)NCc1cccc(Cl)c1 do in these assays?
dFosB act-1: 21*; HSF-1 act: 41; HSP90 inh: -2; HSF1 inhib: 5; MPTP inh: -2; Platelet DG rel: 3; dFosB act-2: 0

What do the screens show for `Cc1nn(CCCC(=O)Nc2sc3c(c2C#N)CCC3)c(C)c1[N+](=O)[O-]`?
dFosB act-1: -5; HSF-1 act: -7; HSP90 inh: 2; HSF1 inhib: 4; MPTP inh: -1; Platelet DG rel: 3

How did CC(=O)Nc1cccc(NC(=O)Nc2cccc(F)c2)c1 do in these assays?
dFosB act-1: 0; HSF-1 act: 15; HSP90 inh: -1; HSF1 inhib: 5; MPTP inh: 6; Platelet DG rel: 14

How did CC(=O)N1CCc2ccc([N+](=O)[O-])cc21 do in these assays?
dFosB act-1: 1; MPTP inh: -1

What do the screens show for `O=C(N/N=C\c1cccnc1)c1cc(-c2ccc(Cl)s2)[nH]n1`?
dFosB act-1: 33*; HSF-1 act: -13; HSP90 inh: -1; HSF1 inhib: -5; MPTP inh: -2; Platelet DG rel: -13; dFosB act-2: 3

Results for O=C(CSc1nnc(-c2ccco2)o1)Nc1cccc([N+](=O)[O-])c1 ?
dFosB act-1: 41*; HSF-1 act: -8; HSP90 inh: 0; HSF1 inhib: -2; MPTP inh: -1; Platelet DG rel: -5; dFosB act-2: -12

What do the screens show for `O=C(CSc1nnc(NC(=O)C2CC2)s1)Nc1ccccc1`?
dFosB act-1: 25*; HSF-1 act: 22; HSP90 inh: -1; HSF1 inhib: 3; MPTP inh: -1; Platelet DG rel: -12; dFosB act-2: 2

Results for CC(=O)Oc1cc(C(=O)OCC(=O)NC23CC4CC(CC(C4)C2)C3)cc(OC(C)=O)c1OC(C)=O ?
dFosB act-1: -7; MPTP inh: 1

Results for COc1ccc(-c2cc(C(=O)Nc3ccc4c(c3)OCO4)no2)cc1OC ?
dFosB act-1: 7; HSF-1 act: 0; HSP90 inh: -3; HSF1 inhib: -1; MPTP inh: 1; Platelet DG rel: -42

How did O=c1c2ccccc2[nH]c(=S)n1CCN1CCCCC1 do in these assays?
dFosB act-1: 3; HSF-1 act: 26; HSP90 inh: 0; HSF1 inhib: 0; MPTP inh: 1; Platelet DG rel: -70

What do the screens show for `Cc1[nH]n(-c2ccccc2)c(=O)c1N=Nc1ccccc1`?
dFosB act-1: -6; HSF-1 act: 41; HSP90 inh: -1; HSF1 inhib: 25; MPTP inh: 6; Platelet DG rel: -8

Results for O=S1(=O)CC(N2CCN(CCO)CC2)CN1Cc1cn(Cc2ccc(F)cc2)nn1 (configuration not stated) ?
MPTP inh: -1

Results for Clc1cccc(-c2nc(-c3ccc(-c4nn[nH]n4)cc3)no2)c1 ?
dFosB act-1: -18; MPTP inh: 6

What do the screens show for `Cc1nn(Cc2c(Cl)cccc2Cl)c(C)c1NC(=O)c1sc2ccccc2c1Cl`?
dFosB act-1: 40*; HSF-1 act: 17; HSP90 inh: 1; HSF1 inhib: 6; MPTP inh: 8; Platelet DG rel: 0; dFosB act-2: 5

How did Nc1cc2c3c(cccc3c1)C(=O)N(CCN1CCCC1)C2=O do in these assays?
dFosB act-1: 57*; HSF-1 act: 32; HSP90 inh: 3; HSF1 inhib: 18; MPTP inh: -2; Platelet DG rel: -5; dFosB act-2: -2

What do the screens show for `CC(=O)C(Cc1ccccc1)NC(=O)CCl` (configuration not stated)?
dFosB act-1: -1; HSF-1 act: -6; HSP90 inh: 1; HSF1 inhib: 3; MPTP inh: 1; Platelet DG rel: -16

What do the screens show for `Cc1cc(C)cc(NC(=O)[C@H](Cc2c[nH]c3ccccc23)NC(=O)[C@@H]2Cc3ccccc3CN2)c1`?
dFosB act-1: -5; HSF-1 act: -2; HSP90 inh: 6; HSF1 inhib: 0; MPTP inh: 11; Platelet DG rel: -1

What do the screens show for `CCCCc1nnc(NC(=O)CSCc2cc(=O)n3cc(C)sc3n2)s1`?
dFosB act-1: -6; HSF-1 act: 14; HSP90 inh: 0; HSF1 inhib: 7; MPTP inh: 1; Platelet DG rel: 0

How did CCN(C(=O)CSc1nc(-c2cccs2)nc2ccccc12)C1CCS(=O)(=O)C1 (configuration not stated) do in these assays?
dFosB act-1: -29; MPTP inh: 0

Results for CC(=O)N1CCN(C2=Nc3cccc4cccc2c34)CC1 ?
dFosB act-1: 17*; HSF-1 act: -4; HSP90 inh: -4; HSF1 inhib: 4; MPTP inh: -1; Platelet DG rel: -6; dFosB act-2: 1

What do the screens show for `CCOc1ccc(-c2nnn(CC(=O)Nc3cccc(OC)c3)n2)cc1OCC`?
dFosB act-1: 19*; HSF-1 act: 15; HSP90 inh: 6; HSF1 inhib: 2; MPTP inh: 2; Platelet DG rel: 0; dFosB act-2: 0

Results for COCCn1c(SCC(=O)Nc2ccc3c(c2)OCCO3)nc2c(c1=O)SC(C)C2 (configuration not stated) ?
dFosB act-1: -11; HSP90 inh: -4; MPTP inh: -1

How did Cc1ccc(NC(=O)c2ccc(OC(=O)CCN3C(=O)c4ccccc4C3=O)cc2)cc1 do in these assays?
dFosB act-1: 35*; HSF-1 act: 17; HSP90 inh: -5; HSF1 inhib: 20; MPTP inh: -1; Platelet DG rel: 1; dFosB act-2: 0

How did O=C(CSc1nc2ccccc2c(=O)n1-c1ccccc1)c1c[nH]c2ccccc12 do in these assays?
dFosB act-1: 29*; HSF-1 act: -1; HSP90 inh: 0; HSF1 inhib: -7; MPTP inh: 29; Platelet DG rel: -1; dFosB act-2: 5

Results for COC(=O)Cn1c(=NC(=O)CSCC(=O)NC2CCCCC2)sc2cc(OC)ccc21 ?
dFosB act-1: 29*; HSF-1 act: 0; HSP90 inh: 3; HSF1 inhib: 5; MPTP inh: -1; Platelet DG rel: 11; dFosB act-2: -1

Results for COCCSc1nnc(NC(=O)c2ccc(OC)c([N+](=O)[O-])c2)s1 ?
dFosB act-1: 26*; HSF-1 act: 1; HSP90 inh: 1; HSF1 inhib: 3; MPTP inh: -1; Platelet DG rel: -5; dFosB act-2: -6
